# In all, about 94,000 compounds went through this assay and about 4,000 (4.3%) were called active. Not shown: some 29% with an inconclusive outcome. Only a selection was taken, and actives are over-represented in it overall. Unmarked numbers belong to inactive results. The call rests on the fitted dose curve; in most records, active means well fitted inhibition curve with a large enough effect; inconclusive means small, poorly fitted or top-dose-only effect; inactive means no such curve, though single readings can be large or run the other way.
# Test: Cytotoxic Profiling in NIH 3T3 Cell Line of Diverse Libraries Using Quantitative High-Throughput Screening; further: nearly all actives have a fitted effect of over 55% in size
# Details: NIH 3T3 viability, CellTiter-Glo ATP luminescence, 48-72 h; series mostly up to 96.7 µM; activity change, negative = cytotoxicity: at the top concentration
# From the text: Cell-based phenotypic screening is a commonly used approach to discover biological pathways, novel drug targets, chemical probes and high-quality hit-to-lead molecules. Many hits identified from high-throughput screening campaign are ruled out through a series of follow-up potency, selectivity/specificity, and cytotoxicity assays. Prioritization of molecules with little or no cytotoxicity for a more in-depth downstream evaluation influence the future direction of projects, so cytotoxicity profiling of the screening libraries at early stage is essential for increasing the likelihood of candidate success. In this study, we analyzed results from a cell-based cytotoxicity screening campaign, comprising nearly 10,000 compounds in NCATS annotated libraries, and over 100,000 compounds in a diversity library, evaluated in four normal cell lines (HEK 293, NIH 3T3, CRL-7250 and HaCat) and a cancer cell line (KB 3-1, a HeLa subline) with overall screening outcomes, hit rates, pan-activity and selectivity. For the annotated library, we also examined the primary targets and mechanistic pathways regularly associated with cell death. To our knowledge, this is the first study to use high-throughput screening to profile large libraries for cytotoxicity assessment in both normal and cancer cell lines. In summary, the results generated here constitutes a valuable resource for the scientific community and provides insight on identifying cytotoxic compounds with particular mechanisms of action, and prioritizing compounds with suitable cytotoxicity profile for further evaluation.
# NIH 3T3 cells were seeded into white 1536-well plates using a Multidrop Combi peristaltic dispenser (ThermoFisher, Waltham, MA) at a density of 400 cells/well in 5 uL of medium respectively. A pintool (Kalypsys) was used to transfer 23 nL of compound solution to the 1536-well assay plates. After 48 or 72 hr incubation at 37 degree Celsius, 5% CO2 and 95% humidity, 2.5 uL of CellTiter-Glo (Promega) was dispensed into each well using a dispenser (Aspect Automation, St. Paul, MN) with solenoid valves (Lee Valves, Westbrook CT). Plates were left at room temperature for 10 min before imaging the ATP-coupled luminescence using a ViewLux microplate imager (PerkinElmer, Waltham, MA).
# On the % scale 0 is the no-effect control and ±100 the full control effect; potency means the concentration at half of the fitted maximal effect.
Structure (SMILES),"activity change, negative = cytotoxicity",Potency,outcome
Cc1noc(C)c1CC(=O)N1[C@H]2CC[C@@H]1c1cnc(-c3ccccc3)nc1C2,-24.3%,,
Cc1ccc([C@@H]2CN(C(=O)c3ccco3)[C@@H]3C4CCN(CC4)[C@@H]32)cc1,-8.11%,,
O=C(Cc1ccc(F)cc1)N1CCN(C2CCN(Cc3cccnc3)C2=O)CC1 (stereo not given),-13.6%,,
O=[S+]1([O-])NCC2(CCN(Cc3cccnc3)C2)Oc2ncccc21 (stereo not given),,,inactive
COc1ccc(-c2cn(C[C@H]3C[C@@H]4CCN3C[C@@H]4C(=O)NCc3ccccc3)nn2)cc1,-24.5% [at 174 µM],,
O=C(COc1ccccc1)N1C[C@@H]2C[C@H](C1)c1c(-c3ccccc3F)ccc(=O)n1C2,-8.23% [at 174 µM],,
Cc1nc(-c2ccccc2)cc([C@H]2CN3CC[C@H]2C[C@@H]3CNC2CCOCC2)n1,,31.6 µM (active),
CCCS(=O)(=O)NC[C@H]1C[C@@H]2CCN1C[C@@H]2c1cc(C2CCCC2)nn1C,-27.6% [at 174 µM],,
COc1ccc(-c2cc([C@H]3CN4CC[C@H]3C[C@@H]4CNC(=O)C3CC3)n(C)n2)cc1OC,-23.3% [at 174 µM],,
COc1cc2c(cc1OC1CCCC1)NC(=O)C21CCN(C(=O)c2ccnn2C)CC1,-19.9% [at 138 µM],,
COc1ccc([C@@H]2CN(C(=O)c3c(C)noc3C)[C@@H]3C4CCN(CC4)[C@@H]32)cc1,-2.69%,,
CCNC(=O)N1CC2CN(C(C)C)CC(C1)O2,-0.941%,,
CCCNC(=O)OC[C@H]1C[C@@H]2CCN1C[C@@H]2c1cc(-c2ccc(OC)c(OC)c2)nn1C,-28.8%,,
CCOC(=O)[C@H]1CN(C(=O)c2cc3ccccc3s2)[C@]2(C)C(=O)Nc3ccccc3[C@H]12,-34.2% [at 46.1 µM],,
Cn1cc(CN2CCN(C(=O)COc3ccc(F)cc3)CC2)ccc1=O,-12.8%,,
COc1ccc(CC(=O)N2Cc3ccccc3CC3(CCCN3C)C2)cc1 (stereo not given),-27.9%,,
Cc1ccc(S(=O)(=O)NC[C@H]2C[C@@H]3CCN2C[C@@H]3CN2CCN(c3ncccn3)CC2)cc1,-13.2%,,
O=S(=O)(NC[C@H]1C[C@@H]2CCN1C[C@@H]2CN1CCCCC1)c1ccc(Cl)cc1,-27.6% [at 174 µM],,
CCCCc1cn(C[C@H]2C[C@@H]3CCN2C[C@@H]3C(=O)NCCNC(C)=O)nn1,-17.5% [at 174 µM],,
Cc1nc(-c2ccc(C(F)(F)F)cc2)cc([C@H]2CN3CC[C@H]2C[C@@H]3CNC(=O)c2ccco2)n1,,25.1 µM (active),
CCC(CC)c1cc([C@H]2CN3CC[C@H]2C[C@@H]3CNS(=O)(=O)Cc2ccccc2)nc(-c2ccncc2)n1,,22.4 µM (active),
COc1cc2c(cc1-c1ccncc1)NC(=O)C21CCN(C(C)=O)CC1,,28.2 µM (active),
Cc1ccc(C(=O)N2CCC3(CC2)c2nccn2-c2ccccc2CN3C)cc1C,-2.76%,,
CNC1CCOCC1,-5.51% [at 230 µM],,

Structure (SMILES),"activity change, negative = cytotoxicity",Potency,outcome
O=C1NC2(Cc3ccccc31)CN(CC1CC1)C2,0.241% [at 174 µM],,
CC(C)N1C[C@@H]2OCC(=O)N(Cc3cccnc3)[C@@H]2C1,-15.6% [at 230 µM],,
COc1ccccc1-c1cc([C@H]2CN3CC[C@H]2C[C@@H]3CNC(=O)c2ccco2)n(C)n1,-8.76% [at 174 µM],,
O=[N+]([O-])c1ccc(N2CC3CCC(C2)N3CC(F)(F)F)nc1,,,inactive
O=C([C@H]1CN2CCC1C[C@@H]2Cn1cc(-c2ccccc2)nn1)N1CCOCC1 (stereo not given in full),1.2% [at 174 µM],,
COc1cc2c(cc1OCc1ccccc1)NC(=O)C21CCN(C(=O)C(C)C)CC1,,14.1 µM (active),
COc1ccc(-c2cc([C@H]3CN4CC[C@H]3C[C@@H]4CNC(=O)c3ccccc3)n(C)n2)cc1OC,-22.8%,,
FC(F)(F)CN1C2CCC1CN(c1ccc(Cl)nn1)C2,1.46%,,
CCCCc1cn(C[C@H]2CC3CCN2C[C@@H]3C(=O)NCc2ccccc2)nn1 (stereo not given in full),-15.6% [at 174 µM],,
COCCC(=O)N1CCC2(CC1)c1nccn1-c1ccccc1CN2CC(C)C,,,inactive
C=CCN(C)C[C@H]1CN2CC[C@H]1C[C@@H]2CNC(=O)Nc1cccc(SC)c1,,100 µM (active),
COc1ccc(C(=O)NC[C@H]2C[C@@H]3CCN2C[C@@H]3c2cc(-c3ccccc3)nn2C)cc1,,89.1 µM (active),
O=C1NC2(Cc3ccccc31)CN(Cc1ccncc1)C2,-1.85% [at 138 µM],,
Cc1ccc([C@@H]2CN(Cc3ncc[nH]3)[C@@H]3C4CCN(CC4)[C@@H]32)cc1,-1.78%,,
COc1ccccc1-c1cc([C@H]2CN3CC[C@H]2C[C@@H]3CNC(C)=O)n(C)n1,,,inactive [at 174 µM]
O=C(NC[C@H]1C[C@@H]2CCN1C[C@@H]2CN1CCN(c2ncccn2)CC1)c1ccc(C(F)(F)F)cc1,-23.7%,,
CC[C@H]1CN2CC[C@H]1C[C@@H]2CNC(=O)c1ccc(N(C)C)cc1,2.42% [at 174 µM],,
Cc1nc(-c2ccc(N(C)C)cc2)cc([C@H]2CN3CC[C@H]2C[C@@H]3CNC(=O)C2CCC2)n1,,89.1 µM (active),
CC1=NOC2(CCN(Cc3cncs3)C2)C1 (stereo not given),,,inactive [at 138 µM]
C#C[C@H]1CN2CC[C@H]1C[C@@H]2CNC(=O)C1CC1,,,inactive [at 230 µM]
CC1=NOC2(CCN(Cc3c[nH]c4ccccc34)CC2)C1,,,inactive [at 138 µM]
O=C(N1[C@H]2CC[C@@H]1c1cnc(-c3ccccc3)nc1C2)C1(c2ccccc2)CC1,-26.1%,,
CN(CCc1ccccn1)C[C@H]1CN2CC[C@H]1C[C@@H]2CNC(=O)c1ccccc1,-25% [at 174 µM],,
CCC(=O)N1CCC2(CC1)c1nccn1-c1ccccc1CN2CC(C)C,-8.23%,,

Structure (SMILES),"activity change, negative = cytotoxicity",Potency,outcome
COc1ccc(-c2cc([C@H]3CN4CC[C@H]3C[C@@H]4CNS(=O)(=O)Cc3ccccc3)n(C)n2)cc1OC,-25.7%,,
Cn1nc(-c2cccs2)cc1[C@H]1CN2CC[C@H]1C[C@@H]2CNC(=O)Nc1ccccc1,,100 µM (active),
FC(F)(F)CN1C2CCC1CN(c1cccc(Cl)n1)C2,-0.118%,,
COc1cc2c(cc1OCc1ccccc1)NC(=O)C21CCN(CCC(C)C)CC1,,89.1 µM (active),
CCOC(=O)[C@H]1CN(C(=O)N2CCOCC2)[C@]2(C)C(=O)N(CC(=O)N(C)C)c3ccccc3[C@H]12,-22.1% [at 46.1 µM],,
Cc1nc(-c2ccc(C(F)(F)F)cc2)cc([C@H]2CN3CC[C@H]2C[C@@H]3CNC(=O)C2CCC2)n1,,20 µM (active),
CN(C)[C@@H]1CN(C(=O)Cc2ccc(F)cc2)C[C@H]1CO,1.09%,,
CN(C)C(=O)[C@H]1CN2CCC1C[C@@H]2Cn1cc(-c2ccc(-c3ccccc3)cc2)nn1 (stereo not given in full),-19.8% [at 174 µM],,
O=S1(=O)NCC2(CCN(Cc3ccc(Cl)s3)C2)Oc2ncccc21 (stereo not given),,,inactive
COc1ccccc1-c1cc([C@H]2CN3CC[C@H]2C[C@@H]3CNC(=O)c2ccco2)nc(C)n1,-11.9% [at 174 µM],,
Cc1ccccc1-c1ccc2n(c1=O)C[C@H]1C[C@@H]2CN(C(=O)CSCC(=O)O)C1,3.5% [at 174 µM],,
CCC(CC)c1cc([C@H]2CN3CC[C@H]2C[C@@H]3CNC(=O)NCc2ccccc2)nc(-c2ccncc2)n1,,20 µM (active),
Cn1nc(-c2cccs2)cc1[C@H]1CN2CC[C@H]1C[C@@H]2CNC(=O)CCCC(=O)O,,,inactive [at 174 µM]
Cn1cccc1CN1CCC2(COc3ccncc3[S+](=O)([O-])N2)C1 (stereo not given),-1.63%,,
CC(C)NC(=O)NC[C@H]1C[C@@H]2CCN1C[C@@H]2CN1CCCC1,,,inactive [at 174 µM]
CC(=O)NCCNC(=O)[C@H]1CN2CCC1C[C@@H]2Cn1cc(-c2ccc(C(C)(C)C)cc2)nn1 (stereo not given in full),-6.09%,,
CC[C@H]1CN2CC[C@H]1C[C@@H]2CNCc1cccc(C#N)c1,-7.23% [at 230 µM],,
CN(Cc1ccccc1)C[C@H]1CN2CC[C@H]1C[C@@H]2CNC(=O)Nc1cccc(C#N)c1,,100 µM (active),
CC(C)N1CC2CCC(C1)N2C(=O)N1CCCC1,0.693% [at 138 µM],,
O=C(O)COCC(=O)N1C[C@@H]2C[C@H](C1)c1c(-c3ccc4ccccc4c3)ccc(=O)n1C2,0.104% [at 174 µM],,
Cc1nc(-c2ccccc2)cc([C@H]2CN3CC[C@H]2C[C@@H]3CNC2CCN(C)CC2)n1,,56.2 µM (active),
CCCSc1ncc(CN2CC[C@H]3CNC[C@H]32)cn1,-19.6%,,

# From PubChem BioAssay AID1345082 (National Center for Advancing Translational Sciences (NCATS), 2018)
